One assay addresses TRIM48. The assay can be described thus: pooled miR-30 sensor sort-seq; sequence = guide strand. The settings on record: shRNA.
ATGTCGTTCTTAACACACCCAA displayed a sensor-assay potency score (higher = more potent) of -1.03. Same read-out and setting: next, TTCTCAAATCTCCACATCGGAA: -1.49; TTTCTCTGCTGTATTGTCTTTA: -0.0647. On the same count and under the same terms, as for TTTCTTTAACAGCTTCTCCCAG, the figure is -0.688; as for TGCTGTATTGTCTTTATGCATT, -1.57; as for TTCTCTGATTTTCACAAGCTTT, -1.29. On the same count and under the same terms, as for TGTCGTTCTTAACACACCCAAG, the figure is -1.51; as for TTAACAGCTTCTCCCAGTGTTC, -1.29; as for TTCTCTGCTGTATTGTCTTTAT, -1.43. Consider AAACCGAACCTATTTGTCCTGT, for which the sensor-assay potency score (higher = more potent) was 0.0588. Still for that read-out and setting: next, AACATCTTCTTTGTCTCCCTGT: 0.214.

For the sequence TTCTTTAACAGCTTCTCCCAGT, the sensor-assay potency score (higher = more potent) is -0.186.

Another assay deals with TRIM50. Described as above. The settings on record: shRNA.
TAGTCGAAGCGCTCAGGCTGGC returned a sensor-assay potency score (higher = more potent) of -0.915.

Sequence TGGAACTTCCGGATGAACTTGT displayed a sensor-assay potency score (higher = more potent) of -0.0502. The same measure, in the same setting: next, TTGTGGTGGTCCTCATTGCCGA: -1.14; TTCAGCTTGCCCTTACGGCTGG: -0.338; AAAACTTTCCGGAAGAGCCTTT: -0.209. The same measure, in the same setting: as for TCATAGTGCAGGTAGAGCCCGA, the figure is -0.353; as for TTCGCCCTGCTCATAGTGCAGG, -1.35; as for TGCTGTAGTCGAAGCGCTCAGG, -1.06.

As to TGAACTTGTGGTGGTCCTCATT, the sensor-assay potency score (higher = more potent) was -1.36.

For the sequence TCCAACTTGAGAGGCTCCGGGG, the sensor-assay potency score (higher = more potent) is -1.47. The same measure, in the same setting: as for TTCCGGATGAACTTGTGGTGGT, the figure is -0.035; as for TTGGGCAGGGAGCTGCTGCCGT, -1.11.

The target of another assay is TRIM54. The description is as above. The settings on record: shRNA.
For the sequence TTTGGAGAACATCTCCAGGCAG, the sensor-assay potency score (higher = more potent) is -0.659. Still for that read-out and setting: as for TTGTCCTCGATAGTCTGGCACA, the figure is -1.37. In turn, TTGGAGAACATCTCCAGGCAGA came in with a sensor-assay potency score (higher = more potent) of -0.654.

TTATTGATCAGCTCCTTGGCCT displayed a sensor-assay potency score (higher = more potent) of -0.188. Still for that read-out and setting: as for TTTAACAACTGCTTCTGCCTCC, the figure is 0.72; as for TGGTTTGGAGAACATCTCCAGG, -1.46; as for TCCATCTGTGTGATCACTGCTT, -0.164.

Take AACAACTGCTTCTGCCTCCGGC: the sensor-assay potency score (higher = more potent) was -0.512. Still for that read-out and setting: as for TTGCCTGCCACCAGCATCGCGA, the figure is -1.1; as for TAGTCTGGCACACCTCCTCCAT, -1.55. For TCGCTGAGCTCACTCTTCTGGC, the sensor-assay potency score (higher = more potent) is -0.97.

As to TAACAACTGCTTCTGCCTCCGG, the sensor-assay potency score (higher = more potent) is -0.255.

Values taken from the OligoGym collection.
Further: reference of the scale not given here.
